# Results from the supplement of paper PMC8726507.
# Values without a mark were called inactive.
# Test system: Plasmodium falciparum NF54-HGL (transmission to Anopheles stephensi)
# Test: percentage of barcode signal found in uninfected mosquitoes (transmission-blocking activity); higher = stronger blocking of transmission to mosquito, active = 80 or more
# Conditions: 10 µM; gametocyte preincubation time 24 h; readout time post-feed 8 days
# Protocol: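 The mixture was fed to Anopheles stephensi in 96-well plates as blood meals tagged with DNA-barcoded Asaia bacteria. Eight days later, mosquitoes were classed infected or uninfected by luminescence (mean + 5 SD of unfed controls). Barcodes were quantified by Luminex MagPlex-TAG in the pooled uninfected and infected Asaia cultures, background-corrected, and the score is % of barcode signal in uninfected mosquitoes = 100*Iu/(Iu+Ii).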
row,Compound,percentage of barcode signal found in uninfected mosquitoes
1,COCC(C)NC(=O)CSc1ncnc2sc(-c3ccccc3)cc12 (stereo not given),47.4%
2,Cc1cnc(CCNC(=O)c2cc(-c3ccc(Cl)cc3)cs2)[nH]1,7.14%
3,c1coc(CNc2nc(N3CCCCC3)nc3ccccc23)c1,38.7%
4,Cc1ncc(-c2ccnc(Nc3ccc(S(C)(=O)=O)cc3)n2)n1C(C)C,82.6% (active)
5,C[C@]1(O)C[C@@H](c2nc(-c3ccc4ccc(-c5ccccc5)nc4c3)c3c(N)nccn32)C1,80.6% (active)
6,CC(C)c1ncc(-c2ccncc2)c([C@H]2CC[C@H](CNC(=O)c3cccnc3)CC2)n1,31.4%
7,CC(=O)Oc1ccccc1C(=O)Nc1ncc([N+](=O)[O-])s1,8.87%
8,O=C(Nc1ccc2c(c1)B(O)OC2)c1ccccc1C(F)(F)F,84.1% (active)
9,c1csc(-c2cnc3sc(NCC4CCOCC4)nn23)c1,38.7%
10,COc1ccc(C2=NN(C3CCCCCC3)C(=O)[C@@H]3CC=CC[C@H]23)cc1OCCCCOc1ccc(-c2nn[nH]n2)cc1,63.6%
11,CCC(=O)Nc1ccccc1C(=O)Nc1ccccn1,50%
12,COc1ccc(Cl)cc1NC(=O)CN(C)C(=O)c1cnn(-c2ccccc2)n1,64.6%
13,CC1CS(=O)(=O)CCN1/N=C/c1ccc([N+](=O)[O-])o1 (stereo not given),91.3% (active)
14,COc1cccc(OCC(=O)c2ccc(Br)cc2)c1,13.7%
15,CC(C)(C)C1CCC(CC2=C(O)C(=O)c3ccccc3C2=O)CC1 (stereo not given),83.7% (active)
16,Cc1cc(C(=O)Nc2cnn(Cc3ccc(Cl)cc3Cl)c2)no1,42.7%
17,COC(=O)c1ccc(F)cc1NS(=O)(=O)c1cccc(-c2cnn(Cc3ccccc3)c2)c1,31.1%
18,Cc1cccnc1NC(=O)c1cccc(OCc2c(C)noc2C)c1,-2.5%
19,Cc1nnc(NCc2cccc(Cl)c2)c2ccccc12,34.2%
20,N=C(N)c1ccc(-c2cc(-c3ccccc3)on2)cc1,33.2%
21,CC1=Nc2ccc(Cl)cc2C(O)(c2ccc(C)cc2)N1CCN1CCCCC1 (stereo not given),83.9% (active)

# Same assay, conditions: 20 µM; gametocyte preincubation time 24 h; readout time post-feed 8 days
row,Compound,percentage of barcode signal found in uninfected mosquitoes
1,Nc1nc2ccc(-c3cncc(Oc4ccc(F)cc4)c3)cc2[nH]1,99.4% (active)
2,CN1CCC(c2cc(-c3ccncc3)c(-c3ccc(F)cc3)[nH]2)CC1,78.1%
3,CC(C)(C)OC(=O)N1CCN(c2cc(-c3ccc(Oc4ccccc4)cc3)n[nH]2)CC1,39.8%
4,COc1cc(-c2cc(-c3ccc(S(C)(=O)=O)cc3)cnc2N)ccc1O,48.6%
5,Cc1[nH]c2cc(F)cc(F)c2c(=O)c1-c1ccc(Oc2ccc(OC(F)(F)F)cc2)cc1,78.3%
6,CC[P](CC)(CC)=[Au][S][C@H]1O[C@@H](COC(C)=O)[C@H](OC(C)=O)[C@@H](OC(C)=O)[C@@H]1OC(C)=O,99% (active)
7,Cc1cc(C)c2cc(C(=O)NC3CCCCCCC3)[nH]c2c1,0.265%
8,Nc1ccc2ncnc(Nc3ccc(OCc4cccc(F)c4)c(Cl)c3)c2c1,17.8%
9,O=C(Nc1cccc(Cl)c1)c1cnc(N2CCN(c3ccncc3)CC2)c(Cl)c1,56%
10,O=C(N[C@H](Cc1ccccc1)C(=O)Nc1ccccc1N1CCOCC1)c1cccs1,13.5%
11,Nc1ncnc2c1c(-c1cnc3ccccc3c1)nn2CC1CCNCC1,-2.55%
12,COc1ccc(C2=NCCN2)cc1-c1cn(-c2cccc(C3=NCCN3)c2)nn1,16.8%
13,FC(F)(F)c1cc(NCCc2ccccc2)nc(-c2ccccn2)n1,62.2%
14,COc1ccc(CN2CCOc3ccc(C(C)(O)CN(C)C)cc3C2)cc1C (stereo not given),36.4%
15,COc1ccc(N(CCc2cccc(C)n2)C(C)=O)cc1,0.592%
16,C[C@H](C(N)=O)N1CCCC[C@H]1c1ccc(OCc2cccc(F)c2)cc1,25%
17,Cc1ccc(S(=O)(=O)n2cc(-c3ccnc(N)c3)c3cc(Br)cnc32)cc1,1.79%
18,CNC(=O)C1Cc2c([nH]c3cc(Cl)ccc23)C2(CCN(CCc3ccccc3)CC2)N1 (stereo not given),87.5% (active)
19,Cc1nn(C)cc1C(C)Nc1nncc(-c2ccc(C(F)(F)F)cc2)n1 (stereo not given),89.3% (active)
